Source: PubChem BioAssay (NCATS)
Inconclusive results are not listed. Calls of active or inactive are those of the source. Calls follow the shape of the dose curve; as a rule, active = well fitted cell-killing curve with a large enough effect; inconclusive = small, poorly fitted or top-dose-only effect, or effect the other way; inactive = flat fitted curve, though single readings scatter.

How the values were obtained:
Assay in all cases: Primary qHTS to identify gynecologic anti-cancer compounds using libraries of approved drugs and bioactive compounds (AID 1345084); also: nearly all actives have a fitted effect of over 55% in size
[1] = test system: C33A; conditions: Gynecologic cancer cell panel viability, ATPlite luminescence, 48 h; series mostly up to 57.5 µM
Method in brief: (§1)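 Cells, 1,000 per well, plated 16 h, then exposed 48 h at 37 C to compounds. Viability by ATPlite luminescence after 15 min at room temperature.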

[2] = test system: CAOV3; conditions: Gynecologic cancer cell panel viability, ATPlite luminescence, 48 h; series mostly up to 57.5 µM
Method in brief: as §1

[3] = test system: CASKI; conditions: Gynecologic cancer cell panel viability, ATPlite luminescence, 48 h; series mostly up to 57.5 µM
Method in brief: as §1

[4] = test system: Es-2; conditions: Gynecologic cancer cell panel viability, ATPlite luminescence, 48 h; series mostly up to 57.5 µM
Method in brief: as §1

[5] = test system: HeLa; conditions: Gynecologic cancer cell panel viability, ATPlite luminescence, 48 h; series mostly up to 57.5 µM
Method in brief: as §1

[6] = test system: Hek293T; conditions: Gynecologic cancer cell panel viability, ATPlite luminescence, 48 h, control line for the selectivity index; series mostly up to 57.5 µM
Method in brief: as §1

[7] = test system: JEG-3; conditions: Gynecologic cancer cell panel viability, ATPlite luminescence, 48 h; series mostly up to 57.5 µM
Method in brief: as §1

[8] = test system: OV90; conditions: Gynecologic cancer cell panel viability, ATPlite luminescence, 48 h; series mostly up to 57.5 µM
Method in brief: as §1

[9] = test system: PA-1; conditions: Gynecologic cancer cell panel viability, ATPlite luminescence, 48 h; series mostly up to 57.5 µM
Method in brief: as §1

[10] = test system: SKOV3; conditions: Gynecologic cancer cell panel viability, ATPlite luminescence, 48 h; series mostly up to 57.5 µM
Method in brief: as §1

[11] = test system: Tov-21-G; conditions: Gynecologic cancer cell panel viability, ATPlite luminescence, 48 h; series mostly up to 57.5 µM
Method in brief: as §1

[12] = test system: Tov112D; conditions: Gynecologic cancer cell panel viability, ATPlite luminescence, 48 h; series mostly up to 57.5 µM
Method in brief: as §1
% is scaled to controls: 0 for no effect and ±100 for the full control effect.

C=C1CCCC2(C)CCC(C(C)(C)OC3OC(C)C(O)C(O)C3OC(=O)/C(C)=C\C)CC12 (configuration not stated)
inactive: Potency [1] | Potency [2] | Potency [3] | Potency [4] | Potency [5] | Potency [6] | Potency [7] | Potency [8] | Potency [9] | Potency [10] | Potency [11] | Potency [12]

COc1ccc(CN2CCN(CCCSc3cc(C(C)(C)C)c(O)c(C(C)(C)C)c3)CC2)c(OC)c1OC
inactive: activity change, negative = cytotoxicity [1] 1.62% [at 11.6 µM] | activity change, negative = cytotoxicity [2] 11% [at 11.6 µM] | activity change, negative = cytotoxicity [3] -0.531% [at 11.6 µM] | activity change, negative = cytotoxicity [4] 12.2% [at 11.6 µM] | activity change, negative = cytotoxicity [5] 8.85% [at 11.6 µM] | activity change, negative = cytotoxicity [6] -2.05% [at 11.6 µM] | activity change, negative = cytotoxicity [7] 1.83% [at 11.6 µM] | activity change, negative = cytotoxicity [8] 3.61% [at 11.6 µM] | activity change, negative = cytotoxicity [9] 1.3% [at 11.6 µM] | activity change, negative = cytotoxicity [10] 17.3% [at 11.6 µM] | activity change, negative = cytotoxicity [11] 7.27% [at 11.6 µM] | activity change, negative = cytotoxicity [12] 2.48% [at 11.6 µM]

C=C(C(=O)OC[C@H]1O[C@@H](OC(=O)/C=C/c2ccccc2)[C@H](O)[C@@H](O)[C@@H]1O)C(O)CO (some centres not stated)
inactive: Potency [1] | Potency [2] | Potency [3] | Potency [4] | Potency [5] | Potency [6] | Potency [7] | Potency [8] | Potency [9] | Potency [10] | Potency [11] | Potency [12]

C#CCNCc1cc2cc(OCc3ccccc3)ccc2[nH]1
inactive: Potency [1] | Potency [2] | Potency [3] | Potency [4] | Potency [5] | Potency [6] | Potency [7] | Potency [8] | Potency [9] | Potency [10] | Potency [11] | Potency [12]

O=C1c2ccc(Nc3ccc(F)cc3F)cc2CCc2ccc(OCC(O)CO)cc21 (configuration not stated)
inactive: Potency [1] | Potency [2] | Potency [3] | Potency [4] | Potency [5] | Potency [6] | Potency [7] | Potency [8] | Potency [9] | Potency [10] | Potency [11] | Potency [12]

NS(=O)(=O)c1ccc(NC(=O)Nc2ccc(F)cc2)cc1
inactive: Potency [1] | Potency [2] | Potency [3] | Potency [4] | Potency [5] | Potency [6] | Potency [7] | Potency [8] | Potency [9] | Potency [10] | Potency [11] | Potency [12]

COc1c(CCC(=O)O)cccc1O[C@@H]1O[C@H](CO)[C@@H](O)[C@H](O)[C@H]1O
inactive: Potency [1] | Potency [2] | Potency [3] | Potency [4] | Potency [5] | Potency [6] | Potency [7] | Potency [8] | Potency [9] | Potency [10] | Potency [11] | Potency [12]

CCC/C=C/c1cc2c(C=O)c(O)c(CC=C(C)C)cc2o1
inactive: Potency [1] | Potency [2] | Potency [3] | Potency [4] | Potency [5] | Potency [6] | Potency [7] | Potency [8] | Potency [9] | Potency [10] | Potency [11] | Potency [12]

N#Cc1ccc(N2N=C3c4ccc(C(=O)O)cc4CC[C@@H]3[C@@H]2C2CCCC2)cc1Cl
inactive: Potency [1] | Potency [2] | Potency [3] | Potency [4] | Potency [5] | Potency [6] | Potency [7] | Potency [8] | Potency [9] | Potency [10] | Potency [11] | Potency [12]

CC(NCCCc1cccc(C(F)(F)F)c1)c1cccc2ccccc12 (configuration not stated)
inactive: Potency [1] | Potency [2] | Potency [3] | Potency [4] | Potency [5] | Potency [6] | Potency [7] | Potency [8] | Potency [9] | Potency [10] | Potency [11] | Potency [12]

O=C(c1cc(Cc2n[nH]c(=O)c3ccccc23)ccc1F)N1CCCNCC1
inactive: Potency [1] | Potency [2] | Potency [3] | Potency [4] | Potency [5] | Potency [6] | Potency [7] | Potency [8] | Potency [9] | Potency [10] | Potency [11] | Potency [12]

COc1ccc(S(=O)(=O)Nc2cc(Cl)cc(Cl)c2OC)cc1N1CCNCC1
inactive: Potency [1] | Potency [2] | Potency [3] | Potency [4] | Potency [5] | Potency [6] | Potency [7] | Potency [8] | Potency [9] | Potency [10] | Potency [11] | Potency [12]

CC[C@H]1OC(=O)[C@H](C)[C@@H](O[C@H]2C[C@@](C)(OC)[C@@H](O)[C@H](C)O2)[C@H](C)[C@@H](O[C@H]2O[C@H](C)C[C@H](N(C)C)[C@H]2O)[C@](C)(O)C[C@@H](C)C(=O)[C@H](C)[C@@H](O)[C@]1(C)O
inactive: Potency [1] | Potency [2] | Potency [3] | Potency [4] | Potency [5] | Potency [6] | Potency [7] | Potency [8] | Potency [9] | Potency [10] | Potency [11] | Potency [12]

Cc1c(F)ccc(C(=O)Nc2cc([N+](=O)[O-])ccc2N2CCN(C)CC2)c1Cl
inactive: Potency [1] | Potency [2] | Potency [3] | Potency [4] | Potency [5] | Potency [6] | Potency [7] | Potency [8] | Potency [9] | Potency [10] | Potency [11] | Potency [12]

O=C(Cc1c(F)cccc1F)Nc1cc(OCc2ccc(Cl)cc2)ccn1
inactive: Potency [1] | Potency [2] | Potency [3] | Potency [4] | Potency [5] | Potency [6] | Potency [7] | Potency [8] | Potency [9] | Potency [10] | Potency [11] | Potency [12]

Clc1cccc(COc2cncc(N3CCNCC3)n2)c1
inactive: Potency [1] | Potency [2] | Potency [3] | Potency [4] | Potency [5] | Potency [6] | Potency [7] | Potency [8] | Potency [9] | Potency [10] | Potency [11] | Potency [12]

CC1=CC2/C=C(\C)CCC3OC(C)(C)OC3CCC(=O)C23C(=O)NC(CC(C)C)C3C1C (configuration not stated)
inactive: Potency [1] | Potency [2] | Potency [3] | Potency [4] | Potency [5] | Potency [6] | Potency [7] | Potency [8] | Potency [9] | Potency [10] | Potency [11] | Potency [12]

O=C(NCCCc1ccccc1)C1CCC(CNS(=O)(=O)c2cccc3nsnc23)CC1 (configuration not stated)
inactive: Potency [1] | Potency [2] | Potency [3] | Potency [4] | Potency [5] | Potency [6] | Potency [7] | Potency [8] | Potency [9] | Potency [10] | Potency [11] | Potency [12]

COc1ccc(CCO[C@@H]2O[C@H](CO[C@H]3OC[C@](O)(CO)[C@H]3O)[C@@H](OC(=O)/C=C/c3ccc(O)c(O)c3)[C@H](O[C@@H]3O[C@@H](C)[C@H](O)[C@@H](O)[C@H]3O)[C@H]2O)cc1OC
inactive: Potency [1] | Potency [2] | Potency [3] | Potency [4] | Potency [5] | Potency [6] | Potency [7] | Potency [8] | Potency [9] | Potency [10] | Potency [11] | Potency [12]

O=C(NCc1ccc(OC(F)(F)F)cc1)C1c2c(F)cccc2C(=O)N1CCc1ccccn1 (configuration not stated)
inactive: Potency [1] | Potency [2] | Potency [3] | Potency [4] | Potency [5] | Potency [6] | Potency [7] | Potency [8] | Potency [9] | Potency [10] | Potency [11] | Potency [12]

CC(C)(CNC(=O)c1cccc(-c2noc(C(F)(F)F)n2)c1)c1coc(-c2ccccc2)n1
inactive: Potency [1] | Potency [2] | Potency [3] | Potency [4] | Potency [5] | Potency [6] | Potency [7] | Potency [8] | Potency [9] | Potency [10] | Potency [11] | Potency [12]

CC(C)(C)C1CCN(C(=O)n2ncc(C(O)(c3ccccc3)c3ccccc3)n2)CC1
inactive: Potency [1] | Potency [2] | Potency [3] | Potency [4] | Potency [5] | Potency [6] | Potency [7] | Potency [8] | Potency [9] | Potency [10] | Potency [11] | Potency [12]

O=c1cc(N2CCN(c3cccc(C(F)(F)F)c3)CC2)[nH]c(=O)n1C1CCCCC1
inactive: Potency [1] | Potency [2] | Potency [3] | Potency [4] | Potency [5] | Potency [6] | Potency [7] | Potency [8] | Potency [9] | Potency [10] | Potency [11] | Potency [12]

CCOc1ccc(-n2c(C(C)N(Cc3cccnc3)C(=O)Cc3ccc(F)c(C(F)(F)F)c3)nc3ncccc3c2=O)cc1 (configuration not stated)
inactive: Potency [1] | Potency [2] | Potency [3] | Potency [4] | Potency [5] | Potency [6] | Potency [7] | Potency [8] | Potency [9] | Potency [10] | Potency [11] | Potency [12]

O[C@@](Cc1ncc(CC2(C(F)(F)F)CC2)[nH]1)(c1ccc(-n2cccn2)cc1)C(F)(F)F
inactive: Potency [1] | Potency [2] | Potency [3] | Potency [4] | Potency [5] | Potency [6] | Potency [7] | Potency [8] | Potency [9] | Potency [10] | Potency [11] | Potency [12]

COc1ccc(-c2cnc3c(-c4cccc5ncccc45)cnn3c2)cc1
inactive: Potency [1] | Potency [2] | Potency [3] | Potency [4] | Potency [5] | Potency [6] | Potency [7] | Potency [8] | Potency [9] | Potency [10] | Potency [11] | Potency [12]

Cc1cc(-c2cc(OC(=O)c3ccccc3)ccc2Cl)cc2nnc(Nc3ccc(OCCN4CCCC4)cc3)nc12
inactive: Potency [1] | Potency [2] | Potency [3] | Potency [4] | Potency [5] | Potency [6] | Potency [7] | Potency [8] | Potency [9] | Potency [10] | Potency [11] | Potency [12]

C/C(=C\CO[C@@H]1O[C@H](CO[C@H]2OC[C@](O)(CO)[C@H]2O)[C@@H](O)[C@H](O)[C@H]1O)C(C)(C)O
inactive: Potency [1] | Potency [2] | Potency [3] | Potency [4] | Potency [5] | Potency [6] | Potency [7] | Potency [8] | Potency [9] | Potency [10] | Potency [11] | Potency [12]

COc1cc(NC(=O)c2cc(C3CC3)on2)c(OC)cc1Cl
inactive: Potency [1] | Potency [2] | Potency [3] | Potency [4] | Potency [5] | Potency [6] | Potency [7] | Potency [8] | Potency [9] | Potency [10] | Potency [11] | Potency [12]

C=C[C@](C)(O)CC[C@H]1C(C)=CC(=O)[C@H]2C(C)(C)CCC[C@]12C
inactive: Potency [1] | Potency [2] | Potency [3] | Potency [4] | Potency [5] | Potency [6] | Potency [7] | Potency [8] | Potency [9] | Potency [10] | Potency [11] | Potency [12]

O=[N+]([O-])c1ccc(Oc2ccc3c(c2)CCC(c2ccccc2)O3)nc1 (configuration not stated)
inactive: Potency [1] | Potency [2] | Potency [3] | Potency [4] | Potency [5] | Potency [6] | Potency [7] | Potency [8] | Potency [9] | Potency [10] | Potency [11] | Potency [12]
